{
  "source": "PubChem BioAssay (NCATS)",
  "note": "Inconclusive results are not listed. The source made the active and inactive calls. Calls follow the shape of the dose curve; as a rule, active = well fitted cell-killing curve with a large enough effect; inconclusive = small, poorly fitted or top-dose-only effect, or effect the other way; inactive = no such curve, though single readings can be large or run the other way.",
  "data": [
    {"assay": "Viability qHTS for spleen associated tyrosine kinase inhibitor (SYKi) naive MV4-11 cells (AID 1963823); also: nearly all actives have a fitted effect of over 40% in size; also: potency is read from the fitted curve at half-maximal effect", "conditions": "MV4-11 AML viability, CellTiter-Glo luminescence, 72 h; series mostly up to 45 µM; viability (% of control): at the top concentration", "in_short": "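SYKi-naive MV4-11 AML cells, 500 per well, were exposed to library compounds for 72 hr at 37 C, 5% CO2. Viability was then read by CellTiter-Glo luminescence after 10 min at room temperature.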", "values": [
      {"compound": "C[C@@H]1CC[C@]2(C(=O)O)CC[C@]3(C)C(=CCC4[C@@]5(C)C[C@@H](O)[C@@H](O)C(C)(C)C5CC[C@]43C)C2[C@]1(C)O", "note": "(some centres not stated)", "viability (% of control)": "70.3% [at 17.3 µM] (inactive)"},
      {"compound": "CC(C)(O)c1ccc2c(c1)C(=O)CC1[C@](C)(CO)CCC[C@]21C", "note": "(some centres not stated)", "viability (% of control)": "68.5% (inactive)"},
      {"compound": "CCC(=O)N1CCc2cc(OC)c(O)cc2C1", "viability (% of control)": "72.5% (inactive)"},
      {"compound": "C=C(C)C(=O)OC1[C@@H]2C(=C)C(=O)O[C@@H]2C[C@@H](C)[C@@H]2C=CC(=O)[C@@]12C", "note": "(some centres not stated)", "Potency": "2270 nM (active)"},
      {"compound": "O=C1c2c(O[C@@H]3O[C@H](CO)[C@@H](O)[C@H](O)[C@H]3O)cc(O)cc2OC1(O)Cc1ccc(O)cc1", "note": "(some centres not stated)", "Potency": "2000 nM (active)"},
      {"compound": "CC(C)(N)c1cc(C(=O)N[C@@H]2CCc3ccc(Oc4ccnc5c4CCC(=O)N5)cc3C2)cc(C(F)(F)F)c1", "Potency": "920 nM (active)"},
      {"compound": "CNC(=O)O[C@H]1COc2ccc(N3CCN(C4COC4)CC3)cc2[C@@H]1NC(=O)c1ccc(F)cc1", "viability (% of control)": "81.3% (inactive)"},
      {"compound": "Cc1cccc(/C=N/Nc2cc(N3CCOCC3)n3nc(-c4ccncc4)cc3n2)c1", "Potency": "1030 nM (active)"},
      {"compound": "C=C1[C@H]2CC[C@H](C(=O)O)[C@@]23CC[C@H](C3)C1(C)C", "viability (% of control)": "40.6% (inactive)"},
      {"compound": "Cc1cn2c(n1)Cc1ccc(Cl)cc1C(c1ccc(N)cc1)=N2", "Potency": "14600 nM (active)"},
      {"compound": "COc1cc(C)c(C(=O)Oc2cc(C)c(C(=O)Oc3cc(C)c(C(=O)NC(C)C(=O)O)c(O)c3)c(O[C@@H]3O[C@H](CO)[C@@H](O)[C@H](O)[C@H]3OC(C)=O)c2)c(OC)c1", "note": "(some centres not stated)", "viability (% of control)": "63.7% [at 17.3 µM] (inactive)"},
      {"compound": "NC(=O)c1cccc(-c2cc(O)cc(OC(=O)NC3CCCCC3)c2)c1", "viability (% of control)": "68.9% [at 17.3 µM] (inactive)"}
    ]}
  ]
}
